Our source for the growth inhibition values is PubChem BioAssay (NCI).

The structures appear in SMILES notation. This is part of a sample that, as a whole, favours compounds with a hit. Of some 79,000 tested, about 15% had one in any assay. Values without a mark were called inactive. The source made the active and inactive calls. Rule as the data show it: active = growth inhibition above about 70%; inactive = the rest.

Experiment [1] is described as follows: NCI Yeast Anticancer Drug Screen. Data for the rad50 strain (AID 155).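 Also: 0% = growth of vehicle-only cultures of the same strain.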 As to conditions: S. cerevisiae rad50 strain growth inhibition, hits give high values; at 50.0 µM unless noted. A digest of the protocol: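 Cells are treated with compound, grown, and their growth is then scored against vehicle-only cultures of the same repair-deficient yeast strain.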
Experiment [2] is described as follows: NCI Yeast Anticancer Drug Screen. Data for the mec2-1 strain (AID 157). Particulars: S. cerevisiae mec2-1 strain, hits give high values; at 50.0 µM unless noted. A digest of the protocol:
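Test agents were screened against the mec2-1 yeast strain, with defined DNA repair or cell cycle alteration. Growth was scored as inhibition against vehicle-only controls.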

Experiment [3] can be described thus: NCI Yeast Anticancer Drug Screen. Data for the sgs1 mgt1 strain (AID 161).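 Also: 0% = growth of cultures given vehicle only.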 Particulars: S. cerevisiae sgs1 mgt1 strain, hits give high values; at 50.0 µM unless noted. In outline:
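Genetically altered yeast, compound exposure, growth inhibition relative to vehicle.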

Experiment [4] in a line: NCI Yeast Anticancer Drug Screen. Data for the cln2 rad14 strain (AID 165).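 Also: 0% = growth equal to vehicle treated cultures.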 As to conditions: S. cerevisiae cln2 rad14 strain, hits give high values; at 50.0 µM unless noted. In outline:
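Growth of compound-exposed yeast (cln2 rad14 genotype) measured and expressed as inhibition relative to vehicle.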

The nature of experiment [5]: NCI Yeast Anticancer Drug Screen. Data for the bub3 strain (AID 167). Particulars: S. cerevisiae bub3 mutant strain, hits give high values; at 50.0 µM unless noted. In outline: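 Part of a panel of yeast mutants defective in DNA damage repair or cell cycle regulation. Each strain is grown with compound, and inhibition is calculated relative to solvent-treated cultures.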

Experiment [6] is described as follows: NCI Yeast Anticancer Drug Screen. Data for the mlh1 rad18 strain (AID 175). As to conditions: S. cerevisiae mlh1 rad18 strain growth inhibition, hits give high values; at 50.0 µM unless noted. In outline: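 In this whole-cell yeast screen, a strain with altered DNA damage repair is challenged with compound, and its growth is measured against matched vehicle-treated controls.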

Turning to `Cc1cccc(CO)c1NC(=O)NCCCl`, the growth inhibition in experiment [1] is -0.4%; in experiment [2] it was -12.2%; in experiment [3], -4.55%; in experiment [4], -32.2%; in experiment [5], -17.9%; in experiment [6] it was 3.25%.
Regarding `Fc1c(F)c(-c2c(F)c(F)c(S)c(F)c2F)c(F)c(F)c1S`, the growth inhibition is -1.15% in experiment [1]; 3.75% in experiment [2]; 21.3% in experiment [3]; 3.05% in experiment [4]; 0.7% in experiment [5]; -21.9% in experiment [6].
Consider `O=C(O)CCC(CC(=O)O)C(=O)O` (stereo unspecified), for which the growth inhibition in experiment [1] is 19.1%; in experiment [2], 4.95%; in experiment [3], 16%; in experiment [4], 13.7%; in experiment [5] it was 23.9%; in experiment [6], 15.4%.
Turning to `CC1=C(C(=O)CC(=O)C(=O)Nc2ccc(Cl)cc2C)Sc2ccccc2N1`, the growth inhibition in experiment [1] is -4.7%; in experiment [2], 3.25%; in experiment [3], -26.6%; in experiment [4], 9.35%; in experiment [5] it was 6.7%; in experiment [6], -22.6%.
For `CCS(=O)(=O)C(CCCl)S(=O)(=O)CC`, the growth inhibition is 2.45% in experiment [1]; 0.9% in experiment [2]; 16.4% in experiment [3]; 8.55% in experiment [4]; 17.4% in experiment [5]; 13.9% in experiment [6].
In the case of `Cc1ccc([N+](=O)[O-])cc1NC(=O)Sc1ccc(C(C)(C)C)cc1C`, the growth inhibition in experiment [1] is 5.2%; in experiment [2] it was 6.9%; in experiment [3] it was 4.65%; in experiment [4], -11.4%; in experiment [5], 3.4%; in experiment [6], 8.8%.
For the compound `C[C@@]1(O)C2CC3CC1(c1ccccc1)CC(/C3=N/O)/C2=N\O` (stereo partly specified), the growth inhibition in experiment [1] was -14.3%; in experiment [2] it was -17.6%; in experiment [3], -1.8%; in experiment [4], 26.2%; in experiment [5], -16.7%; in experiment [6], 8.3%.
For the compound `CC1(C)CC[C@]2(C(=O)O)CCC3(C)C(=CCC4[C@@]5(C)CC[C@H](OC6OCC(O)C(O)C6OC6OC(CO)C(O)C(O)C6O)C(C)(C)C5CC[C@]43C)C2C1` (stereo partly specified), the growth inhibition was 84.8% (active) in experiment [1]; 85.2% (active) in experiment [2]; 89.8% (active) in experiment [3]; 87.7% (active) in experiment [4]; 88.5% (active) in experiment [5]; 87.5% (active) in experiment [6].
As to `Cc1c([N+](=O)[O-])cc(C(C)(C)C)c(OC(=O)c2ccccc2)c1[N+](=O)[O-]`, the growth inhibition in experiment [1] was 41.5%; in experiment [2], 24.7%; in experiment [3], 41%; in experiment [4] it was 16.3%; in experiment [5], 25.4%; in experiment [6], 20.4%.
On to `O=C(O)C1CCC(=O)N1Cc1c[nH]c2ccccc12` (stereo unspecified), for which the growth inhibition in experiment [1] was -2.2%; in experiment [2], -7.4%; in experiment [3], -10.2%; in experiment [4], -0.15%; in experiment [5], 15.4%; in experiment [6], -10.8%.
With `COc1ccccc1C(=O)Oc1ccc(OC(=O)c2ccccc2OC)c(C(C)=O)c1`, the growth inhibition in experiment [1] is 16.6%; in experiment [2], -1.85%; in experiment [3] it was 0%; in experiment [4] it was 3.25%; in experiment [5] it was 20.2%; in experiment [6] it was 35.4%.
As to `CSc1nc(C)cc(Nc2ccc(O)c(CN3CCCCC3)c2)n1`, the growth inhibition was 19.4% in experiment [1]; -20.3% in experiment [2]; -27.3% in experiment [3]; 10.4% in experiment [4]; -32.6% in experiment [5]; 2.6% in experiment [6].
With `O=c1c2ccccc2n2c(=S)[nH]nc2n1-c1ccccc1`, the growth inhibition in experiment [1] was -2.7%; in experiment [2], 3.55%; in experiment [3], -12.2%; in experiment [4] it was 6.95%; in experiment [5] it was 0.05%; in experiment [6], -10.8%.
As to `CCN(CC)CCCNc1ncnc2c1C(c1ccccc1)c1ccccc1-2` (stereo unspecified), the growth inhibition was 8.5% in experiment [1]; -14.7% in experiment [2]; 1.7% in experiment [3]; 6% in experiment [4]; -4.85% in experiment [5]; -6.9% in experiment [6].
`COc1cc(OC)c(OC)cc1/C=C/c1nc2ccccc2s1`: the growth inhibition is 25.1% in experiment [1]; 20.1% in experiment [2]; 41% in experiment [3]; 18.8% in experiment [4]; 46.9% in experiment [5]; 3% in experiment [6].
Take `Cc1[nH]n(C(N)=S)c(=O)c1N=Nc1ccc([N+](=O)[O-])cc1Cl`: the growth inhibition is 57.8% in experiment [1]; 6% in experiment [2]; 66.2% in experiment [3]; -46.5% in experiment [4]; 1.5% in experiment [5]; 53.2% in experiment [6].
Take `O=C(O)/C=C/c1ccc(OS(=O)(=O)O)cc1`: the growth inhibition in experiment [1] was -12.6%; in experiment [2], -31.4%; in experiment [3] it was -14.9%; in experiment [4], 7.8%; in experiment [5] it was -9.8%; in experiment [6] it was -7.4%.
For the compound `COCCOC(=O)COc1ccccc1`, the growth inhibition in experiment [1] was 22.1%; in experiment [2], 23%; in experiment [3], 16.2%; in experiment [4], 3.5%; in experiment [5], -8%; in experiment [6] it was -1.15%.
As to `C=CCOC(=O)c1ccc(C(C)C)cc1`, the growth inhibition in experiment [1] was 25.1%; in experiment [2], 12%; in experiment [3] it was 9.5%; in experiment [4], 7.6%; in experiment [5], 8%; in experiment [6] it was 35.6%.
On to `CCCc1ccc(C)c(CCC)c1O`, for which the growth inhibition in experiment [1] is -5.95%; in experiment [2], -10.9%; in experiment [3] it was -5.1%; in experiment [4], -17.3%; in experiment [5], -4.05%; in experiment [6], 4%.
Turning to `CC(C)CCOB(OCCC(C)C)OCCC(C)C`, the growth inhibition in experiment [1] was -25.9%; in experiment [2], -40.1%; in experiment [3], -6.6%; in experiment [4] it was 2.45%; in experiment [5], -26.6%; in experiment [6], -23.2%.
